Results on 40 compounds are retold here after PubChem BioAssay (NCI).

Structures are written as SMILES. Compounds without any hit were thinned out: in the full panel of roughly 79,000, 15% have a hit. Unmarked numbers belong to inactive results. Calls of active or inactive are those of the source. Cut-off read from the data, not from the text of the source: active = growth inhibition above about 70%; inactive = the rest.

The test in a line: NCI Yeast Anticancer Drug Screen. Data for the mlh1 rad18 strain (AID 175). As to conditions: S. cerevisiae mlh1 rad18 strain growth inhibition; at 50.0 µM; active compounds read high. As for the experimental part:
Growth inhibition of yeast strains with defined genetic alterations is measured as a screen for potential anti-cancer activity. Selected strains with alterations in DNA damage repair or cell cycle control were exposed to compounds and growth inhibition was measured relative to vehicle treated controls. The strain used in this assay is mlh1 rad18
As for `CCCC(=O)Nc1ccc2c(c1)CN1C(=O)c3ccccc3C1=N2`, the growth inhibition was -7.15%.
Then `CC(C)=NNc1ccc([N+](=O)[O-])cc1[N+](=O)[O-]`, with 44.3%; and `CCCC(=O)c1cc(C)ccc1OC`, with -3.2%.
For `NNc1ccccc1C(=O)O` the value was 14.8%; for `CCCCC(O)c1ccccc1` (stereo not given), 6.8%.
Then `COc1cc2nc3cc([N+](=O)[O-])ccc3c(Cl)c2cc1OC`, with 7.6%; and `Cc1ccc(O)c(C(=O)c2ccccc2)c1`, with 14.7%; and `O=C(N/N=C\c1cc(Br)cc(Br)c1O)N/N=C/c1cc(Br)cc(Br)c1O`, with 33.2%.
As to `COCCOCCCl`, the growth inhibition was -6.7%.
On to `CC(=O)OC(OC(C)=O)C1CCCO1` (stereo not given), for which the growth inhibition is 1.1%.
On to `CC[N+](C)(CC)CCO`, for which the growth inhibition is 5.05%.
For `COc1ccc2c(NCCCCCCCCNc3c4ccccc4nc4cc(OC)ccc34)c3ccccc3nc2c1` the value was 88.3% (active); for `CC1(C(=O)O)NC(C(=O)O)Cc2c1[nH]c1ccccc21` (stereo not given), 13.3%.
For the compound `C/C=C/CC(C)C(O)C1C(=O)NC(CC)C(=O)N(C)CC(=O)N(C)C(CC(C)C)C(=O)NC(C(C)C)C(=O)N(C)C(CC(C)C)C(=O)NC(C)C(=O)NC(C)C(=O)N(C)C(CC(C)C)C(=O)N(C)C(CC(C)C)C(=O)N(C)C(C(C)C)C(=O)N1C` (stereo not given), the growth inhibition is 18.1%.
For `CN(C)c1ccc2oc(=O)c3ccccc3c2c1` the value was -33%; for `CC(=O)c1ccc(C(C)(C)C)cc1`, 15%.
On to `COc1cc(/C=N\Nc2ccccc2)ccc1OC(=O)c1ccccc1`, for which the growth inhibition is 17.6%.
Take `Cc1ccc(/C(C#N)=C/c2ccc3c(c2)OCO3)cc1`: the growth inhibition was 21.2%.
Then `Cc1ccc(C(=O)c2ccccc2)c(C)c1`, with 28.6%.
In the case of `Cc1cccc(C(=O)N(C(C)C)C(C)C)c1`, the growth inhibition is -0.35%.
Regarding `CCCC(C)OCC(=O)O` (stereo not given), the growth inhibition was -7.1%.
For `Sc1ccc(Nc2c3ccccc3nc3ccccc23)cc1` the value was 54.6%.
Take `CC(=O)OCC1CCCO1` (stereo not given): the growth inhibition is -32%.
On to `CNc1nc(NC)c2cn[nH]c2n1`, for which the growth inhibition was 16.1%.
As for `Cc1ccccc1N=C(c1ccccc1)C1C(=O)c2ccccc2C1=O`, the growth inhibition was 12.6%.
`Cc1cc(N)c(S(=O)(=O)O)c(N)c1`: the growth inhibition is -57.8%.
Consider `Cc1nc2ccccc2c(C(=O)O)c1O`, for which the growth inhibition was 19.9%.
On to `COc1ccc(C(O)c2ccccc2)cc1` (stereo not given), for which the growth inhibition is -15.2%.
For `OC1CCCc2ccccc21` (stereo not given) the value was 20.2%.
Then `CC1CCCCN1C(=S)Nc1ccc(S(=O)(=O)N2CCCCC2)cc1` (stereo not given), with -18.7%; and `S=c1sc2ccccc2n1CN1CCCCC1`, with 15.8%; and `c1ccc2c(c1)Sc1ccccc1S2`, with -18.6%.
`O=C1OC[C@H]2[C@H](c3ccc(O)c(O)c3)c3cc(O)c(O)cc3C[C@H]12`: the growth inhibition is 10.9%.
Regarding `CC1(O)CCCCC1O` (stereo not given), the growth inhibition is -15.3%.
For `O=C(OCC(O)C1OC(c2ccccc2)OC(COC(=O)c2ccccc2)C1O)c1ccccc1` (stereo not given) the value was 11.9%; for `C#Cc1cccc(NC(=O)c2ccc(Cl)cc2Cl)c1`, 15.7%; for `O=[N+]([O-])c1ccc(Cl)c(S(=O)(=O)O)c1`, 35.5%.
Then `NC(=S)N/N=C/c1ccc(N)cc1`, with 7.5%; and `CCOC(=O)c1[nH]c(C)c(C(=O)O)c1C`, with -11.2%.
In the case of `Cc1cccc(CO)c1`, the growth inhibition was -22.1%.
